Screening data: PubChem, Pan Lab, Icahn School of Medicine at Mount Sinai
ROC1-CUL1 inh: inhibitors of human ROC1-CUL1 ubiquitin ligase activity; E3 ubiquitin-protein ligase RBX1 (Homo sapiens) + Cullin-1 (Homo sapiens), P62877+Q13616; in vitro K48 di-Ub FRET, acceptor:donor ratio, 45 min; inhibition, % at 10 µM; 140,000 compounds, 0.6% hits; in the data active = inhibition above about 25%
Target sequence (P62877 whole entry, looked up): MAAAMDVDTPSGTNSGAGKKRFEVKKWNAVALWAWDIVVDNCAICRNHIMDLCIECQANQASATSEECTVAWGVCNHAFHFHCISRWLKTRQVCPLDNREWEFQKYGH
Target sequence (Q13616 whole entry, looked up): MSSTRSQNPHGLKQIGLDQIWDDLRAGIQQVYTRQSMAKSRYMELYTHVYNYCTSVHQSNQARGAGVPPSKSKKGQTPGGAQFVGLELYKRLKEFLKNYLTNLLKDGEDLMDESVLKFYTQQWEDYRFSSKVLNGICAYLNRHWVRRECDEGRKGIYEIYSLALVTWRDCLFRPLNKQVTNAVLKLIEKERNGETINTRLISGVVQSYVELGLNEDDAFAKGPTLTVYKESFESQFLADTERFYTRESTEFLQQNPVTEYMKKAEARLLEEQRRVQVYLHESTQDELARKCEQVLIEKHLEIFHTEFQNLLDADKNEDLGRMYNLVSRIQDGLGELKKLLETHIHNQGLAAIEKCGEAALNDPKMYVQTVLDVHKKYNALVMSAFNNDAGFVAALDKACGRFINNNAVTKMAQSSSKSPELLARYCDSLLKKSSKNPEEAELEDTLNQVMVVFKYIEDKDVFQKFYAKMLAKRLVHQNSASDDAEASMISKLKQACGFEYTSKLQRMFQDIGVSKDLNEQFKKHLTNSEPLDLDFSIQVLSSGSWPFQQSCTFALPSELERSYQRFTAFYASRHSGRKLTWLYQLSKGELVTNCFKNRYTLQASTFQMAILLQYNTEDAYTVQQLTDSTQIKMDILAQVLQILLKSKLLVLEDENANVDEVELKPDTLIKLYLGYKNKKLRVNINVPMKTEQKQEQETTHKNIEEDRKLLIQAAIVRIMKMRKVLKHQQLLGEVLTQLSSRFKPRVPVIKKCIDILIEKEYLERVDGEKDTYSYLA
The depositor's hits bear a star. This is one part of a sample in which hits are shown more often than they occur.

Screening COc1ccc(C2C(C(=O)c3cccs3)C(=O)C(=O)N2CCc2ccc(OC)c(OC)c2)cc1 (centres undefined) returned ROC1-CUL1 inh -1.
Screening C[N+]1(C)CCC(C2c3ccccc3CSc3sccc32)CC1 (centres undefined) returned ROC1-CUL1 inh -3.
Screening CCCCCCCC(=O)N=C1C(=O)N(c2ccccc2)N(C)C1C (centres undefined) returned ROC1-CUL1 inh 11.
CCCCCCN1C(=O)C2=C(c3cc(O)cc(O)c3)N(CCCCCC)C(=O)C2=C1c1cc(O)cc(O)c1 was read as ROC1-CUL1 inh 46*.
Cc1ccc(C)c(OCC(=O)Nc2ncccn2)c1 was read as ROC1-CUL1 inh -10.
`CCOc1ccc2c(c1)c(=O)c(S(=O)(=O)c1ccc(C)cc1)cn2Cc1ccccc1Cl` gave ROC1-CUL1 inh -4.
`COc1ccc(N=C2SC(=Nc3ccc(OC)cc3)N(c3ccc(OC)cc3)C2=Nc2ccc(OC)cc2)cc1` gave ROC1-CUL1 inh 3.
Screening Cc1cc(C)c(NC(=O)C(C)Oc2ccccc2)c(C)c1 (centres undefined) returned ROC1-CUL1 inh -12.
`N=C1/C(=C/c2ccc(-c3ccccc3)o2)C(=O)N=C2SC(C(F)(F)F)=NN12` gave ROC1-CUL1 inh 60*.
CCCCC(=O)N(c1nc(-c2ccc(OC)cc2)c(C)s1)c1ccccc1OCC was read as ROC1-CUL1 inh -4.
For CC(=O)c1sc(NC(=O)C2CCCCC2C(=O)O)nc1C (centres undefined) the results were ROC1-CUL1 inh 9.
Screening CCOC(=O)C(=NC(=S)C(C)c1ccccc1)C(C)N (centres undefined) returned ROC1-CUL1 inh 8.
For O=C1Oc2ccc3ccccc3c2C(=O)C1CC1C(=O)Oc2ccc3ccccc3c2C1=O (centres undefined) the results were ROC1-CUL1 inh 32*.
Cc1ccc2c(c1)nnn2S(=O)(=O)c1ccc([N+](=O)[O-])cc1 was read as ROC1-CUL1 inh -5.
`CCC(=O)N1CCc2cc(S(=O)(=O)NC(CC(C)C)C(=O)NCCc3ccccc3)ccc21` (centres undefined) gave ROC1-CUL1 inh 0.
CCOC(=O)C1=C(C)N=c2s/c(=C/c3ccsc3)c(=O)n2C1c1ccc(OC)cc1 (centres undefined) was read as ROC1-CUL1 inh 2.
For Cc1ccc(C)c(OC(=O)c2ccc(=O)oc2)c1 the results were ROC1-CUL1 inh 28*.
Screening C=CCn1c(CNc2cccc3ccccc23)nnc1SCC(=O)N/N=C/c1ccc(OC)cc1OC returned ROC1-CUL1 inh 7.
For COC(=O)COc1ccc2c(=O)c(Oc3ccccc3)c(C)oc2c1 the results were ROC1-CUL1 inh -6.
`COc1nsnc1-c1ccc(F)cc1` gave ROC1-CUL1 inh -2.
Screening c1cc2c(s1)COCc1sccc1-2 returned ROC1-CUL1 inh 45*.
`CC1=NN(c2ccc(C)c(C)c2)C(=O)/C1=C\c1ccc(-c2ccc(S(=O)(=O)c3nccs3)cc2)o1` gave ROC1-CUL1 inh 11.
Screening COc1cc(C(=O)Oc2ccccc2C(C)=O)cc(OC)c1OC returned ROC1-CUL1 inh -6.
`O=C1O[C@@H]2CN(S(=O)(=O)N3CCCCC3)C[C@@H]2N1CCc1ccccn1` gave ROC1-CUL1 inh 16.
Screening CC(=C/C(=O)O)/C=C/c1ccc(Cl)o1 returned ROC1-CUL1 inh -1.
`O=C(CSc1nc2sc3c(c2c(=O)n1-c1ccccc1)CCC3)c1ccc(Cl)cc1` gave ROC1-CUL1 inh 0.
COc1cc(/C=C2/SC(=O)N(Cc3ccc(F)cc3)C2=O)cc(I)c1OCC(=O)O was read as ROC1-CUL1 inh 98*.
Screening COc1cc(/C=C2\C(=O)NN(c3ccccc3)C2=O)cc(I)c1OCc1ccc(Cl)c(Cl)c1 returned ROC1-CUL1 inh 12.
For CC(C)N1C(=O)C(C=Nc2cc(Cl)c(Cl)cc2Cl)C(=O)N(Cc2ccco2)C1=O (centres undefined) the results were ROC1-CUL1 inh 4.
For C(=C\c1cccnc1)/c1ccc(/C=C/c2cccnc2)cc1 the results were ROC1-CUL1 inh 0.
For CCCCCCN1C(=O)/C(=C/c2cc(OC)c(OC)c(OC)c2)N(C)C1=S the results were ROC1-CUL1 inh 3.
For O=C(N/N=C/c1ccc(Cl)cc1Cl)c1ccc(O)cc1O the results were ROC1-CUL1 inh -4.
For N#CC1C(=N)Oc2n[nH]c(-c3ccccc3)c2C1c1ccccc1Cl (centres undefined) the results were ROC1-CUL1 inh 13.
For CCOc1cccc2c1Oc1nc(-c3ccccc3)nc(SCC(=O)Nc3ccc(F)cc3)c1C2 the results were ROC1-CUL1 inh -10.
For CCC(C)NC(=O)c1ccccc1NC(=O)c1ccncc1 (centres undefined) the results were ROC1-CUL1 inh 6.
Cc1cccc(-n2c(SCCc3ccccc3)nnc2-c2ccc(Cl)cc2)c1 was read as ROC1-CUL1 inh -2.
CN=C1CC=CC=C(C(=O)/C=C/c2ccccc2)C1=O was read as ROC1-CUL1 inh 84*.
Screening CCOc1ccc(N2C(=O)C(C=Nc3cc(N)cc(C(=O)O)c3)C(=O)NC2=S)cc1 (centres undefined) returned ROC1-CUL1 inh 90*.
O=C(CSc1ccc(Cl)cc1)Nc1cc(Cl)c(O)c(Cl)c1 was read as ROC1-CUL1 inh 1.
For CC1=C(C(=O)OC(C)C)C(c2cccc(F)c2)NC(=O)N1C (centres undefined) the results were ROC1-CUL1 inh 25.
For Cc1cc(/C=C2\C(=O)NC(=S)N(C)C2=O)c(C)n1-c1ccc(C(=O)O)cc1 the results were ROC1-CUL1 inh 3.
O=C1Nc2ccccc2C(=O)C1N1CCOCC1 (centres undefined) was read as ROC1-CUL1 inh 0.
